Assay results published in the supplement of paper PMC13380429.

System: Vero E6 infected with SARS-CoV-2
Assay: inhibition of SARS-CoV-2 cytopathic effect; higher = more antiviral protection, active = above 15
Details: 48 h

Measured: inhibition of SARS-CoV-2 cytopathic effect

CCOC(=O)c1ccc(-c2ccc(OC(=O)N(C)Cc3cccc(-c4ccncc4)c3)cc2)cc1
inactive: 1 nM 2.8% | 8.33 nM -0.08% | 100 nM 3.06% | 833.33 nM 4.52% | 10000 nM 4.58%

CC(C)C(=O)c1c(C(C)C)nn2ccccc12 [ibudilast]
inactive: 1 nM 2.15% | 8.33 nM 6.68% | 100 nM 5.43% | 833.33 nM 7.59% | 10000 nM 2.39%

COc1ccc(Cl)cc1C(=O)NCCc1ccc(C(=O)O)cc1 [meglitinide]
inactive: 1 nM 2.2% | 8.33 nM 0.5% | 100 nM 1.3% | 833.33 nM 0.11% | 10000 nM 1.33%

C#Cc1cccc(Nc2ncnc3cc(OCCOC)c(OCCOC)cc23)c1 [erlotinib]
inactive: 1 nM -0.8% | 8.33 nM -0.26% | 100 nM -1.96% | 833.33 nM -4.63% | 10000 nM -14.6%

Cc1cc(-c2nc(-c3ccc(OC(F)(F)F)cc3)no2)nn1Cc1ccnc(N2CCN(C3CC3)CC2)c1
inactive: 1 nM 0.33% | 8.33 nM -2.02% | 100 nM -12.6% | 833.33 nM 0.7% | 10000 nM -8.83%

Cc1cccc(Oc2nc3c(C)cccn3c(=O)c2/C=C(\C#N)c2nc3ccccc3s2)c1
inactive: 1 nM -0.1% | 8.33 nM 1.16% | 100 nM 0.8% | 833.33 nM 3.43% | 10000 nM 0.62%

C[C@@H](CN1CC(=O)NC(=O)C1)N1CC(=O)NC(=O)C1 [dexrazoxane]
inactive: 1 nM 1.89% | 8.33 nM 2.78% | 100 nM 2.19% | 833.33 nM 3.16% | 10000 nM -1.81%

CCN(CC)C(=O)N[C@H]1C[C@@H]2c3cccc4[nH]cc(c34)C[C@H]2N(C)C1 [terguride]
inactive: 1 nM -0.35% | 8.33 nM -0.23% | 100 nM -0.57% | 833.33 nM -2.15% | 10000 nM -0.04%

CC[C@H](c1ccc(O)cc1)[C@@H](CC)c1ccc(O)cc1 [hexestrol]
inactive: 1 nM -3.59% | 8.33 nM -0.58% | 100 nM -0.76% | 833.33 nM -3.14% | 10000 nM 2.9%

C=CC1=C(C(=O)O)N2C(=O)[C@@H](NC(=O)/C(=N\O)c3csc(N)n3)[C@H]2SC1 [cefdinir]
inactive: 1 nM 1.85% | 8.33 nM 2.62% | 100 nM 2.17% | 833.33 nM -0.24% | 10000 nM 0.66%
